Measured values from paper PMC4336329 (PLoS ONE, 2015).
The campaign covered roughly 310,000 compounds. About 14,000 (4.5%) showed an effect of 50% or more. The effect is printed as a negative number. For the sample, strong results were picked, then their nearest neighbours and some compounds at random.

Target: human ether-à-go-go-related gene (hERG) potassium channel (human, UniProt Q12809)
Assay: primary screen, population patch clamp on CHO cells stably expressing hERG; higher = less effect of the substance
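Also: peak tail current of the secondary pulse compared with the same well before compound.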

human ether-à-go-go-related gene (hERG) potassium channel, sequence (Q12809 whole entry, looked up): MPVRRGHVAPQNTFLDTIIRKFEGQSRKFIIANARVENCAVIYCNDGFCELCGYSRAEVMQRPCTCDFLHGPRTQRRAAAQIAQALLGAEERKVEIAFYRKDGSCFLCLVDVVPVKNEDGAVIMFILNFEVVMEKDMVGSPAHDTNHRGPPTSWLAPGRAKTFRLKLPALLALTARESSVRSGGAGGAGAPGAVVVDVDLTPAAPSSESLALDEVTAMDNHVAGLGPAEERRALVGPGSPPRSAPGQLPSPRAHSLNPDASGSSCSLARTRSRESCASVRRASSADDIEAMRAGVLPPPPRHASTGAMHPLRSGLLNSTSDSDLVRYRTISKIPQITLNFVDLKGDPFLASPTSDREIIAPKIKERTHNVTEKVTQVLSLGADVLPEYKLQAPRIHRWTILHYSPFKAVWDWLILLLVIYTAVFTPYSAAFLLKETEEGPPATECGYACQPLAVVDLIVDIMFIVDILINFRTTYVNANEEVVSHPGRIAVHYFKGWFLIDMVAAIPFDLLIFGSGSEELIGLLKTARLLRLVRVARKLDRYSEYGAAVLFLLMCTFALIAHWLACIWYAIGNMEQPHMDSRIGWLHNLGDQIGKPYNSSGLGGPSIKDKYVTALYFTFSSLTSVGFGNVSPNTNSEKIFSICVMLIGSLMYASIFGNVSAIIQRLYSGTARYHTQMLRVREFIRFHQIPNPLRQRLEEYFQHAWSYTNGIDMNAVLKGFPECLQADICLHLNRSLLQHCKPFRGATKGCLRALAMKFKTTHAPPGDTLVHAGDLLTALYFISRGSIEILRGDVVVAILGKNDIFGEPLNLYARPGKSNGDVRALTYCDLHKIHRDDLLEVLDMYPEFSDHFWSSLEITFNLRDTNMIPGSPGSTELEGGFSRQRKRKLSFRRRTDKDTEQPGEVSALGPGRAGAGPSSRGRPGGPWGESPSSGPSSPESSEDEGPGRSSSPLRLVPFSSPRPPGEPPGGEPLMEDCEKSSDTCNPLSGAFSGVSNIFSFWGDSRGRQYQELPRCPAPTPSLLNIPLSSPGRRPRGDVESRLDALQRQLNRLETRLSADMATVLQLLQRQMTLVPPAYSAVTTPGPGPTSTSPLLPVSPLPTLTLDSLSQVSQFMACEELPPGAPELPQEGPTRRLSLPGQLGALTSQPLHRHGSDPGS

SMILES	hERG current change (%, negative = inhibition) at 10uM [%]
Nc1c(C(=O)NCCN2CCOCC2)c2nc3ccccc3nc2n1-c1cccc(F)c1	-33.2
CCSc1ccccc1C(=O)N1CCN(c2ccccc2F)CC1	17.6
OC1(c2cccc(C(F)(F)F)c2)CCN(Cc2nnnn2Cc2ccccc2)CC1	10.4
CCOc1ccc2c(C)c(C(=O)O)oc2c1OCC	16.5
Cc1ccsc1C1C(C#N)=C(N)Oc2n[nH]c(C)c21 (centres unmarked)	18.7
CN(Cc1ccc(F)cc1)C(=O)c1sccc1-c1ccccc1	0.217
COc1ccccc1N(CC(=O)Nc1ccc(F)c(F)c1)S(C)(=O)=O	-1.01
Cc1c(CN(C)C)c2c(n1Cc1ccccc1)C(=O)c1ccccc1-2.Cl	-75.6
CCOc1ccc(N(CC(=O)Nc2ccccc2C(=O)N2CCCC2)S(C)(=O)=O)cc1	2.43
Cc1ccc(S(=O)(=O)N2CCN(c3nc(CN4CCCC4)nc4sc(C)c(C)c34)CC2)cc1	-77.7
CCOC(=O)c1cccc(NC(=O)CSc2nnc(-c3ccoc3C)n2CCOC)c1	-19.7
Cn1c(=O)n(Cc2ccc(F)cc2)c(=O)c2c1nc1n2CCN1Cc1ccco1	-55.4
c1ccc(-c2nc3ccccc3nc2N2CCOCC2)cc1	-54.7
CC(C)(C)c1nn(-c2ccccc2)c2[nH]c(=O)c(CNCc3ccc4c(c3)OCO4)cc12	-17.9
Cc1cc(OCC(=O)NC2CCN(Cc3ccccc3)CC2)c2c(C)c(C)c(=O)oc2c1	-22.4
COCCCNCC(=O)Nc1ccc(OC(F)(F)F)cc1.Cl	-30
COc1ccc(C(=O)COC(=O)Cc2n[nH]c(=O)c3ccccc23)c(OC)c1	16.7
Fc1ccc(C2NCCn3cccc32)cc1.O=C(O)/C=C/C(=O)O (centres unmarked)	-3.11
OCCOCCn1c(C2CCCN2c2nc(-c3ccc(F)cc3)cs2)nc2cc(C(F)(F)F)ccc21 (centres unmarked)	-75.1
CCOc1ccc(C(C)=O)cc1CN1C(=O)NC2(CCCCCC2)C1=O	3.83
O=[N+]([O-])c1ccc(Oc2c(F)c(F)nc(N3CCCC3)c2F)cc1	-19.7
COc1ccccc1NC(=O)CC1C(=O)Nc2c1c(=O)n(C)c(=O)n2C (centres unmarked)	4.88
CCc1cc(=O)oc2cc(OC(C)C(=O)NCCCn3ccnc3)ccc12 (centres unmarked)	9.41
CCOc1cc(CNCCSc2nnnn2C)cc(Br)c1OCc1ccccc1.Cl	-23.1
COc1cc(C(=O)N/N=C(\C)Cc2ccccc2)cc(OC)c1OC	9.1

SMILES	hERG current change (%, negative = inhibition) at 10uM [%]
COc1ccccc1N1CCN(C(=O)CN2C(=O)c3cccc4cccc(c34)C2=O)CC1	16.9
COc1ccc(-c2csc(N)n2)cc1	-6.71
S=c1[nH]nc(-c2cc(-c3ccsc3)n[nH]2)n1-c1cccc2ccccc12	-12.6
CCn1c(SCC(=O)NC2CCS(=O)(=O)C2)nnc1-c1ccccc1 (centres unmarked)	5.49
Cl.O=C(NCCN1CCOCC1)c1cn(-c2ccccc2)nc1-c1cccs1	-25.6
CCOC(=O)C1CCN(S(=O)(=O)c2cc(C(=O)OC)n(C)c2)CC1	-8.49
CCc1nnc(NS(=O)(=O)c2ccc(NC(=O)/C=C/c3ccc(F)cc3)cc2)s1	8.28
CCN(CC)CCNC(=O)C(C)c1nn(CC)c(=O)c2ccccc12.Cl (centres unmarked)	7.49
Cc1cccc(NC(=S)N(CCCN2CCOCC2)Cc2ccco2)c1	-29.9
O=C(C1=C[C@H](c2ccc(C(F)(F)F)cc2)C[C@H](OCCCCO)O1)N1CCOCC1	-23.7
CC1CN(C(=O)CCC(=O)NCCCN2CCC(Cc3ccccc3)CC2)c2cc(Cl)ccc2O1 (centres unmarked)	-72.7
O=c1c2cc(NC(=S)NC3CC3)ccc2nc2n1CCCCC2	0.786
O=C(OCC(=O)N1CCN(C(=O)c2ccco2)CC1)c1ccccc1Cc1ccccc1	-56.3
CCOC(=O)c1c(CN2CCN(Cc3ccccc3)CC2)n(C)c2cc(Br)c(OC)cc12	7.08
O=C(c1ccco1)N1CCN(C(=O)c2ccc(-c3ccccc3Cl)o2)CC1	-67.6
CCN1CCN(c2cc(C)c3cc(NC(=O)c4ccc(OC)c(OC)c4)ccc3n2)CC1	-46
COc1ccc(CCNC(=O)Cn2cnc3c(cnn3-c3ccccc3Cl)c2=O)cc1OC	-1.24
CCOC(=O)C(C(=O)OCC)C(=O)c1cc(OC)c(OC)c(OC)c1	-16.4
CN(C)CCNC(=O)COc1ccc(Cl)cc1Cl	-18.2
COc1ccc(Cl)cc1NC(=O)CN(C)C(=O)c1ccc2c(c1)CC(c1ccccc1)OC2=O (centres unmarked)	-41.8
Fc1ccccc1CSc1nnc(-c2ccccc2)o1	-9.31
Cc1ccc(OCCCCN2CCC(C)CC2)c(Br)c1.O=C(O)C(=O)O	-63.1
COc1ccccc1NC(=O)NCCCN1CCN(c2cccc(Cl)c2)CC1	-73.7
CN1CCN(CCCNC(=O)c2ccc(CS(=O)(=O)c3ccc(Br)cc3)o2)CC1	-10.3
COc1cccc2sc(N(CCCN(C)C)C(=O)c3ccc(S(=O)(=O)N4CCCc5ccccc54)cc3)nc12.Cl	-68.3
